Screening results as filed in PubChem.
PTAP TSG101 blk: blocks PTAP/TSG101 interaction to inhibit HIV-1 budding; Q99816; Fluorescence polarization, FITC-PTAP peptide / Tsg101 binding; Potency, µM (highest dose often 115 µM), hits mostly inhibitors; 340,000 tested, under 10 active; AID 493005; active means well fitted inhibition curve with a large enough effect in the main read-out, with a control signal flat, not every such curve was filed as active; inconclusive means small, poorly fitted or top-dose-only effect, or effect the other way, or a change in a side signal; inactive means no such curve, though single readings can be large or run the other way
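Fluorescence polarization binding of Tsg101 binding domain (10 uM final) to FITC-labeled PTAP peptide (50 nM final) in HEPES pH 7.5 buffer with NaCl, Tween 20, EDTA, TCEP. Compounds added before peptide; binding 20 min at RT.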
TRPML1 ag: agonists of human TRPML1 channel; Q9GZU1; TRPML1-expressing cells, Ca2+ dye fluorescence, FDSS; activation, % (no concentration beside the values); 410,000 tested, 0.12% active; in the data active means activation above about 50%; inconclusive means mostly about 30% to 49%
Target sequence (Q9GZU1 whole entry, looked up): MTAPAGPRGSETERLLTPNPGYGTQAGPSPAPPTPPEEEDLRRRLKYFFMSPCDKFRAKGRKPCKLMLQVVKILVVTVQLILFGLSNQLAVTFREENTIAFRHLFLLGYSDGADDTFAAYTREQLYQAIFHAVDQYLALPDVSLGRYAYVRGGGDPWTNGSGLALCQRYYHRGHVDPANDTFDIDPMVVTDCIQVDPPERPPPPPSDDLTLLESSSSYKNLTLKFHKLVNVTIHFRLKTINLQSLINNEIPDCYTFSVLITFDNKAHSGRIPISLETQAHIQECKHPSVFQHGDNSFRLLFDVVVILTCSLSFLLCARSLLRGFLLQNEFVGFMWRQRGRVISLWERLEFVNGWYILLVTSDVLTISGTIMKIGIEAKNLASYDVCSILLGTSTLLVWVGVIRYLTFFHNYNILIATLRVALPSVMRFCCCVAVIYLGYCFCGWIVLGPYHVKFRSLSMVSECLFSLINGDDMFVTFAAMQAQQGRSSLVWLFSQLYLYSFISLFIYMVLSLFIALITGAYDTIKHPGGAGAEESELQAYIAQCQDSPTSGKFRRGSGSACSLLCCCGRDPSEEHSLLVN
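TRPML1-DL cells, Tet-induced overnight (~16 h, 37 degrees C), loaded 45-90 min at room temperature with Ca8 no-wash calcium dye plus quencher. FDSS fluorescence: 10 s baseline, compound pin-transfer, 110 s agonist read, then EC80 54-4 (4uM final) and 110 s antagonist read.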
KCNH2 WT inh: inhibitors of human wildtype KCNH2 potassium channel; Q12809; U2OS, BacMam KCNH2, thallium flux FluxOr; hits give low values; activity change, % at 1.84 µM; 340,000 tested, 0.37% active; AID 720551;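 active means maximum activity change below -70%; inconclusive means maximum activity change between -70% and -50%; inactive means maximum activity change above -50%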
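U2OS cells were transduced with wild-type KCNH2 virus (2.03 x 10^8 / mL) for 4 h at room temperature, then cultured overnight at 37 C. Thallium flux was read with FluxOr dye. Rate constants were normalized to DMSO controls.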
Glioma ERSR ind: inducers of ER stress response in human glioma cells; Potency, µM, actives largely listed as activators; 420,000 tested, 0.02% active; U87-MG GRP78 promoter luciferase reporter, 16 h; active means well fitted activation curve with a large enough effect; inconclusive means small, poorly fitted or top-dose-only effect; inactive means no such curve, though single readings can be large or run the other way; further: series mostly up to about 76 µM; nearly all actives have a fitted effect of over 35% in size
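Stably transfected U87-MG glioma cells carrying a GRP78-based luciferase sensor; 16 h compound incubation. Luminescence end-point read 10 min after Bright-Glo addition at room temperature.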
TRPML1 inh: inhibitors of human TRPML1 channel. activity change, negative = inhibition, % (test concentration not listed). Q9GZU1. AID 624415. TRPML1-inducible cells, Ca2+ dye fluorescence, FDSS; hits give low values; inhibition of EC80 agonist-evoked calcium signal. 390,000 tested, 0.02% active; in the data active means activity change below about -50%; inconclusive means between about -30% and that limit;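 further: stimulus is agonist 54-4 at its EC80 concentration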
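Tet-induced TRPML1-DL cells loaded with Ca8 no-wash calcium dye were read kinetically on FDSS. Compound addition was followed by EC80 agonist 54-4 (4 uM final); inhibition was read over 110 s.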
KCNH2 3.1 inh: inhibitors of human KCNH2 3.1 potassium channel isoform; activity change, % (tested at about 1.8 µM); 340,000 tested, 0.95% active; U2OS KCNH2 3.1, thallium flux FluxOr; hits give low values; AID 720553;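 active means maximum activity change below -70%; inconclusive means maximum activity change from -70% to -50%; inactive means maximum activity change above -50%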;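 further: thallium influx rate constant from kinetic fluorescence after stimulation buffer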
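Kinetic fluorescence (2 min after stimulation buffer) measures Tl+ influx through KCNH2 3.1 expressed by viral transduction in U2OS cells; the rate constant is normalized against DMSO controls serving as positive and negative references.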
Of the large screens only hits and unclear results are named; the others gave an inactive call. This is a sample that favours compounds with a hit; in the whole collection about 1% have one here.

CCC(=O)N1CCN(c2ccccc2NC(=O)Cc2ccc(Cl)cc2)CC1	none
O=C(Cn1c(=O)oc2cc(S(=O)(=O)N3CCCCC3)ccc21)N1CCCCC1	KCNH2 3.1 inh -106
O=C(NCc1nnc2n1CCN(Cc1cccc(C(F)(F)F)c1)CC2)c1ccncc1	none (no result: PTAP TSG101 blk, TRPML1 ag, KCNH2 WT inh, TRPML1 inh, KCNH2 3.1 inh)
CC1(C)CCC(=NNC(N)=S)CC1	none
Cc1occc1C(=O)Nc1cccc(-c2nc(CNC(=O)c3ccc(N4CCCCC4)cc3)c(C)o2)c1	none (no result: PTAP TSG101 blk, TRPML1 ag, KCNH2 WT inh, TRPML1 inh, KCNH2 3.1 inh)
COc1ccc(C2=NOC(C(=O)Nc3ccc4c(c3)OCCO4)C2)cc1OC (stereo not drawn)	none
Cc1ccc(-c2nn(C)c(=O)c3ccccc23)cc1CNC(=O)NC1CCCCC1	KCNH2 WT inh -142, KCNH2 3.1 inh -166
C/C(=N\NC(=O)c1cc(-c2cccnc2)nc2ccccc12)c1ccccc1O	KCNH2 3.1 inh -110
Cc1nc2ccc(C(=O)N3CCc4c(cnc(C)c4CNC(=O)/C=C/c4cccs4)C3)cc2nc1C	none (no result: PTAP TSG101 blk, TRPML1 ag, KCNH2 WT inh, TRPML1 inh, KCNH2 3.1 inh)
COc1ccccc1-c1nc2cc(C(=O)NC[C@H]3CCc4ccccc4O3)cc(NC(C)=O)c2n1C	none (no result: PTAP TSG101 blk, TRPML1 ag, KCNH2 WT inh, TRPML1 inh, KCNH2 3.1 inh)
CCN(CC)CCNC(=O)c1cnn(-c2nccc(-c3cc4ccccc4o3)n2)c1C	none (no result: PTAP TSG101 blk, TRPML1 ag, KCNH2 WT inh, TRPML1 inh, KCNH2 3.1 inh)
O=C(Nc1cccc(-n2cnnn2)c1)c1ccoc1COc1ccc(Cl)cc1	KCNH2 WT inh inconclusive, KCNH2 3.1 inh -73.6
COc1ccc(N(C(=O)c2ccco2)S(=O)(=O)c2cc(OC)ccc2OC)cc1	Glioma ERSR ind 40µM
CCC(=O)N1CCN(c2ccc(Cl)cc2NC(=O)Cc2ccc(Cl)cc2)CC1	KCNH2 3.1 inh -75.3 (no result: PTAP TSG101 blk)
Cc1ccc(C(=O)Nc2cccc(-c3nc(CNC(=O)C4CCCCC4)c(C)o3)c2)s1	none (no result: PTAP TSG101 blk, TRPML1 ag, KCNH2 WT inh, TRPML1 inh, KCNH2 3.1 inh)
Cc1oc(-c2ccccc2NC(=O)C2CCC2)nc1CNC(=O)c1ccc(C#CC(C)(C)O)cc1	none (no result: PTAP TSG101 blk, TRPML1 ag, KCNH2 WT inh, TRPML1 inh, KCNH2 3.1 inh)
O=[N+]([O-])c1cc(-n2cnnn2)ccc1N1CCC(Cc2ccccc2)CC1	KCNH2 3.1 inh -81
CCOC(=O)c1cnc(-n2nc(C)cc2C)nc1NC	none
CCSc1ccc2c(c1)N(CCCN1CCN(C)CC1)c1ccccc1S2	KCNH2 3.1 inh -73.4
O=C(Nc1cc(Cl)ccc1Oc1ccccc1)C1=COCCO1	KCNH2 3.1 inh -74.5
OC(COc1ccc(Cl)cc1Cl)CN1CCc2ccccc2C1 (stereo not drawn)	KCNH2 3.1 inh -72.0
O=C(CN(Cc1ccccc1)C(=O)c1cccc([N+](=O)[O-])c1)Nc1c(Cl)cc(Cl)cc1Cl	KCNH2 3.1 inh -87
Nc1cc(OC(=O)c2cccs2)nn1S(=O)(=O)c1ccccc1	none
COc1cc(C)ccc1OCc1cc(C(=O)NC(c2ccccn2)C(F)(F)F)no1 (stereo not drawn)	KCNH2 3.1 inh -86.6 (no result: PTAP TSG101 blk)
CCOc1ccc(CN2CCN(Cc3[nH]c4ccc(OC)cc4c3C)CC2CCO)cc1 (stereo not drawn)	KCNH2 WT inh -73, KCNH2 3.1 inh -107
CCC(=O)N1CCN(c2ccc(NC(=O)c3cc4ccccc4o3)cc2Cl)CC1	KCNH2 3.1 inh -88.5
OC(COC(c1ccc(Cl)cc1)c1ccc(Cl)cc1)CN1CCc2ccccc2C1 (stereo not drawn)	KCNH2 WT inh -70.7 (no result: KCNH2 3.1 inh)
CC(=O)NCc1cc(-c2nn(C)c(=O)c3ccccc23)ccc1C	none
Cc1nnc(N2CCCC(C(=O)NCc3ccccc3F)C2)c2nn(-c3ccccc3)c(C)c12 (stereo not drawn)	none
Cc1ccc(OCC(O)CN2CCc3ccccc3C2)c(C)c1 (stereo not drawn)	none
O=C(c1sc2cc([N+](=O)[O-])ccc2c1Cl)N1CCOCC1	KCNH2 WT inh -96.6
COC[C@@H](c1ccc(C(F)(F)F)cc1)N1CCN(C2(C)CCN(C(=O)c3c(C)ncnc3C)CC2)C[C@@H]1C	none (no result: PTAP TSG101 blk, TRPML1 ag, KCNH2 WT inh, TRPML1 inh, KCNH2 3.1 inh)
O=C(c1cnn2c(C(F)F)cc(-c3ccccc3)nc12)N1CCc2ccccc2C1	TRPML1 ag 58
